Results filed as inconclusive are left out. Activity calls are given as the source filed them. Unless noted, calls follow the shape of the dose curve; as a rule, active = well fitted curve in the direction sought with a large enough effect; inconclusive = small, poorly fitted or top-dose-only effect, or another doubt; inactive = no such curve, though single readings can be large; an effect the other way counts as inactive or inconclusive.

A short description of one experiment: qHTS assay for cell viability of the p53RE-bla HCT-116 cell line (AID 743292). Also: nearly all actives have a fitted effect of over 55% in size. Also: potency is read from the fitted curve at half-maximal effect. As to conditions: p53RE-bla HCT-116 viability, ATP luminescence, 16 h; series mostly up to 95 µM. Summed up:
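ATP-based luminescence, 16 h compound exposure at 37 C, p53RE-bla HCT-116 cells at 4,000/well.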
(In qHTS, concentration-response curves come from the screen itself.)
`CNCC(O)c1ccc(O)cc1` (stereo not given): the Potency result was “inactive”.
Same read-out and setting: for `C[C@]12CCC(=O)C(O)=C1CC[C@@H]1[C@@H]2CC[C@]2(C)C(=O)CC[C@@H]12` the value was “inactive”; for `Cc1cc(SCc2sc(-c3ccc(C(F)(F)F)c(F)c3)nc2C)ccc1OCC(=O)O`, 50.1 µM (active); for `CCCC(C)(COC(N)=O)COC(=O)NC(C)C` (stereo not given), “inactive”.
For the compound `C=C(C)[C@H]1Cc2c(ccc3c2O[C@@H]2COc4cc(OC)c(OC)cc4[C@@H]2C3=O)O1`, the Potency entry is “inactive”.
Take `NCC(O)c1ccc(O)cc1` (stereo not given): the Potency entry is “inactive”.
Still for that read-out and setting: as for `Nc1ccncc1`, the entry is “inactive”.

Another experiment can be described thus: qHTS profiling for inhibitors of Plasmodium falciparum (3D7) proliferation (AID 743322; call rule not given here;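 also: infected erythrocytes exposed to compound for 72 h before lysis; 100% = DMSO vehicle wells and 0% = 0.29 µM artemisinin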). As to conditions: P. falciparum 3D7 proliferation; at 28.7 µM (top of the series). Summed up: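 Erythrocytes infected with P. falciparum (0.3% parasitemia, 2.5% hematocrit) incubated with compounds 72 h at 37 C, 5% CO2. Lysis with saponin/Triton buffer containing SYBR Green I, overnight at room temperature in the dark; DNA fluorescence (485/535 nm) normalised to 0.29 uM artemisinin and DMSO.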
On to `CC(O)(CS(=O)(=O)c1ccc(F)cc1)C(=O)Nc1ccc(C#N)c(C(F)(F)F)c1` (stereo not given), for which the remaining parasite growth % (stronger effect = lower value) amounted to 91.3%.
The same measure, in the same setting: as for `CN(C)CCN(C)CCc1ccc(Cl)c(Cl)c1`, the figure is 55.4%; as for `Cn1cc(C2=C(c3cn(C4CCN(Cc5ccccn5)CC4)c4ccccc34)C(=O)NC2=O)c2ccccc21`, 94.2%; as for `CC1=C2C[C@@H]3[C@@H](CC=C4C[C@@H](O)CC[C@@]43C)[C@@H]2CC[C@]12O[C@H]1C[C@H](C)CN[C@H]1[C@H]2C`, 66.1%.
Regarding `COC[C@H]1OC(=O)c2coc3c2[C@@]1(C)C1=C(C3=O)C2CCC(=O)[C@@]2(C)C[C@H]1OC(C)=O` (stereo not given in full), the remaining parasite growth % (stronger effect = lower value) stood at 74.1%.
As for `C[C@]12CCC(=O)C(O)=C1CC[C@@H]1[C@@H]2CC[C@]2(C)C(=O)CC[C@@H]12`, the remaining parasite growth % (stronger effect = lower value) stood at 90.5%.
`O=C(O)C(=O)c1cn(Cc2ccccc2)c2ccc(-c3ccc(OC(F)(F)F)cc3)cc12`: the remaining parasite growth % (stronger effect = lower value) worked out at 110%.
Take `C[C@@H]1[C@@H](C(=O)C[C@H]2O[C@@H]3O[C@]4(C)CC[C@@H]5[C@H](C)CC[C@@H]([C@H]2C)[C@@]35OO4)O[C@@H]2O[C@]3(C)CC[C@H]4[C@H](C)CC[C@@H]1[C@@]24OO3`: the remaining parasite growth % (stronger effect = lower value) is -0.0732%.
Take `CNC(=O)N1N=C(c2ccc(N)cc2)c2cc3c(cc2CC1C)OCO3` (stereo not given): the remaining parasite growth % (stronger effect = lower value) turned out to be 46.2%.
On the same count and under the same terms, for `Cc1cc(SCc2sc(-c3ccc(C(F)(F)F)c(F)c3)nc2C)ccc1OCC(=O)O` the value was 101%.
On the same count and under the same terms, as for `CNC(=O)c1ccc(N2C(=S)N(c3ccc(C#N)c(C(F)(F)F)c3)C(=O)C23CCC3)cc1F`, the figure is 74.2%.
On the same count and under the same terms, as for `CCCCC/C=C\C/C=C\C/C=C\C/C=C\CCCC(=O)NC1CC1`, the figure is 6.79%; as for `Cc1sc2c(c1C)C(c1ccc(Cl)cc1)=N[C@@H](CC(=O)OC(C)(C)C)c1nnc(C)n1-2`, 4.84%.
Turning to `COC1(CS(=O)c2ccccc2)CCN(CCc2c[nH]c3ccc(F)cc23)CC1` (stereo not given), the remaining parasite growth % (stronger effect = lower value) is 23.6%.
Still for that read-out and setting: for `C[C@@H]1[C@@H](CC(C[C@H]2O[C@@H]3O[C@]4(C)CC[C@@H]5[C@H](C)CC[C@@H]([C@H]2C)[C@@]35OO4)C[S+](=O)([O-])c2ccc(COC(=O)N(C)C)cc2)O[C@@H]2O[C@]3(C)CC[C@H]4[C@H](C)CC[C@@H]1[C@@]24OO3` (stereo not given in full) the value was -0.6%; for `C=C(C)[C@H]1Cc2c(ccc3c2O[C@@H]2COc4cc(OC)c(OC)cc4[C@@H]2C3=O)O1`, 82.1%; for `Cn1c(CCCC(=O)O)nc2cc(N(CCCl)CCCl)ccc21`, 92.7%.
With `COc1ccc(C(=O)c2c(C)n(CCN3CCOCC3)c3ccccc23)cc1`, the remaining parasite growth % (stronger effect = lower value) came to 111%.

Another experiment is described as follows: qHTS profiling for inhibitors of Plasmodium falciparum (HB3) proliferation (AID 743324).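 Also: 100% = DMSO vehicle wells and 0% = artemisinin-treated control wells.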 As to conditions: Plasmodium falciparum HB3 blood-stage proliferation; at 28.7 µM (top of the series). Summed up: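 P. falciparum HB3 grown in erythrocytes (0.3% parasitemia, 2.5% hematocrit final) with compound for 72 h at 37 C, 5% CO2. Parasite DNA detected by SYBR Green after saponin/triton lysis overnight; normalized to 0.29 uM artemisinin and DMSO.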
Take `CC(O)(CS(=O)(=O)c1ccc(F)cc1)C(=O)Nc1ccc(C#N)c(C(F)(F)F)c1` (stereo not given): the remaining proliferation (% of control), lower = more inhibition came to 70.9%.
Same read-out and setting: for `CN(C)CCN(C)CCc1ccc(Cl)c(Cl)c1` the value was 36.8%; for `CC1=C2C[C@@H]3[C@@H](CC=C4C[C@@H](O)CC[C@@]43C)[C@@H]2CC[C@]12O[C@H]1C[C@H](C)CN[C@H]1[C@H]2C`, 5.81%; for `COC[C@H]1OC(=O)c2coc3c2[C@@]1(C)C1=C(C3=O)C2CCC(=O)[C@@]2(C)C[C@H]1OC(C)=O` (stereo not given in full), 74%.
Still for that read-out and setting: as for `C[C@]12CCC(=O)C(O)=C1CC[C@@H]1[C@@H]2CC[C@]2(C)C(=O)CC[C@@H]12`, the figure is 108%; as for `O=C(O)C(=O)c1cn(Cc2ccccc2)c2ccc(-c3ccc(OC(F)(F)F)cc3)cc12`, 30.7%.
As to `C[C@@H]1[C@@H](C(=O)C[C@H]2O[C@@H]3O[C@]4(C)CC[C@@H]5[C@H](C)CC[C@@H]([C@H]2C)[C@@]35OO4)O[C@@H]2O[C@]3(C)CC[C@H]4[C@H](C)CC[C@@H]1[C@@]24OO3`, the remaining proliferation (% of control), lower = more inhibition came out at 0.763%.
As for `CNC(=O)N1N=C(c2ccc(N)cc2)c2cc3c(cc2CC1C)OCO3` (stereo not given), the remaining proliferation (% of control), lower = more inhibition amounted to 83.9%.
For the compound `Cc1cc(SCc2sc(-c3ccc(C(F)(F)F)c(F)c3)nc2C)ccc1OCC(=O)O`, the remaining proliferation (% of control), lower = more inhibition came out at 82.6%.
In the case of `CNC(=O)c1ccc(N2C(=S)N(c3ccc(C#N)c(C(F)(F)F)c3)C(=O)C23CCC3)cc1F`, the remaining proliferation (% of control), lower = more inhibition came to 43.8%.
Same read-out and setting: as for `CCCCC/C=C\C/C=C\C/C=C\C/C=C\CCCC(=O)NC1CC1`, the figure is 3.08%; as for `Cc1sc2c(c1C)C(c1ccc(Cl)cc1)=N[C@@H](CC(=O)OC(C)(C)C)c1nnc(C)n1-2`, -1.43%; as for `COC1(CS(=O)c2ccccc2)CCN(CCc2c[nH]c3ccc(F)cc23)CC1` (stereo not given), 10%.
On the same count and under the same terms, as for `C[C@@H]1[C@@H](CC(C[C@H]2O[C@@H]3O[C@]4(C)CC[C@@H]5[C@H](C)CC[C@@H]([C@H]2C)[C@@]35OO4)C[S+](=O)([O-])c2ccc(COC(=O)N(C)C)cc2)O[C@@H]2O[C@]3(C)CC[C@H]4[C@H](C)CC[C@@H]1[C@@]24OO3` (stereo not given in full), the figure is 0.323%.
As for `COc1ccc(C(=O)c2c(C)n(CCN3CCOCC3)c3ccccc23)cc1`, the remaining proliferation (% of control), lower = more inhibition worked out at 94.6%.

Values taken from PubChem BioAssay (NCATS).
